Experimental data reported in PubChem BioAssay (Tox21).
Values joined by “and” are separate entries in the source; they are usually repeats but may differ in a detail not shown here. Identical values can stand only once. Results filed as inconclusive are left out. Unmarked numbers belong to inactive results. Calls come from the whole dose curve; as a rule, active = well fitted activation curve with a large enough effect in the repeat runs; inconclusive = weak or mixed curves; inactive = no such curve, though single readings can be large or run the other way.

Target: Nuclear receptor subfamily 1 group I member 2 (Rattus norvegicus) (UniProt Q9R1A7)
Experiment: Rat pregnane X receptor (rPXR) activation by small molecules, qHTS assay (AID 1346983); note: nearly all actives have a fitted effect of over 20% in size
Conditions: rPXR luciferase reporter cells, One-Glo luminescence, 24 h; active compounds read high
Description: National Center for Advancing Translational Sciences [NCATS] NIH Chemical Genomics Center [NCGC] U.S. Environmental Protection Agency [EPA] National Institutes of Environmental Health Sciences [NIEHS] National Toxicology Program [NTP] Assay overview: The Pregnane X receptor (PXR), a ligand activated nuclear receptor plays a critical role in the regulation of genes involved in drug metabolism and transporters. PXR binds xenobiotics and when compounds interact with PXR produces enhanced expression of CYP3A genes. In humans PXR activation and CYP3A4 induction can be problematic due to their interactions with co-medicated drugs and decrease their efficacy or increase their own metabolism. However, there are known species-specific differences with regard to PXR activation that should be taken into account when animal PXR data are extrapolated to humans. A cell based rat PXR (rPXR) assay (developed by Puracyp, Inc., CA) was used to assess the activation of rPXR.
Assay Protocol Summary: rPXR cells were dispensed at 2,000 per well in 5uL of assay medium into white, solid-bottom 1536-well plates using a Multidrop Combi dispenser (Thermo Scientific). The assay plates were incubated at 37 C for 5hr before transferring 23 nL of test compounds dissolved in DMSO and positive control via Pintool station (Wako). The assay plates were incubated at 37 C for 24 hr. Then 5ul One-Glo assay reagent (Promega) was added to each plate by a Flying Reagent Dispenser (FRD, Aurora Discovery) and following 30 min incubation at room temperature, luciferase activity was quantified on a ViewLux plate reader (Perkin Elmer).
% is set by controls: 0 for no effect and ±100 for the full control effect.

Nuclear receptor subfamily 1 group I member 2 (Rattus norvegicus), sequence (Q9R1A7 whole entry, looked up): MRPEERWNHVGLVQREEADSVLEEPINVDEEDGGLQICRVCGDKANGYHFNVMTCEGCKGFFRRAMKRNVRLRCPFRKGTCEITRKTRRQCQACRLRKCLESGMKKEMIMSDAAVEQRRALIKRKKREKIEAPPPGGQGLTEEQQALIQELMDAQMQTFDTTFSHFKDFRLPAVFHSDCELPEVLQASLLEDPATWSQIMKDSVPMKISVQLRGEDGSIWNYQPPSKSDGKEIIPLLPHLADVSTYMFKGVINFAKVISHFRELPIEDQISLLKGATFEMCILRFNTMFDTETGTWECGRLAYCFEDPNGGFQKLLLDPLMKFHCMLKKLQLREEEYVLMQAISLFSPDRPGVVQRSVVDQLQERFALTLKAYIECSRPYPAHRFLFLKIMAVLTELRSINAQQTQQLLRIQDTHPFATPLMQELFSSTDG

| Structure (SMILES) | max activation |
| --- | --- |
| COc1c(C)c2c(c(O)c1C/C=C(\C)CCC(=O)OCCN1CCOCC1)C(=O)OC2 | -3.72% |
| CCCCCCCCCCC[C@@H](C[C@@H]1OC(=O)[C@H]1CCCCCC)OC(=O)[C@H](CC(C)C)NC=O | -3.72% |
| CC(CCc1ccccc1)NCC(O)c1ccc(O)c(C(N)=O)c1 (stereo not given) | -0.392% |
| O[C@@H]([C@H](O)[C@H](O)CBr)[C@H](O)CBr | -0.988% |
| Cc1cc(C(C)(C)C)cc(C)c1CC1=NCCN1 | -6.02% |
| O=C(O)c1cc(-c2ccc(F)cc2F)ccc1O | -2% |
| O=c1[nH]c(=O)n([C@H]2C[C@H](O)[C@@H](CO)O2)cc1F | -2.43% |
| Nc1nc(N)nc(-c2cc(Cl)ccc2Cl)n1 | -2.66% |
| CN1CCCCC1CCN1c2ccccc2Sc2ccc(S(C)=O)cc21 (stereo not given) | -2.96% and -0.765% |
| Nc1nc2c(ncn2COCCO)c(=O)[nH]1 | -0.779% |
| COc1cccc2c1C(=O)c1c(O)c3c(c(O)c1C2=O)C[C@@](O)(C(C)=O)C[C@@H]3O[C@H]1C[C@H](N)[C@H](O)[C@H](C)O1 | -7.89% |
| CCCCC(CC)CN1CN(CC(CC)CCCC)CC(C)(N)C1 (stereo not given) | -2.15% |
| CC(N=C(NC#N)Nc1ccncc1)C(C)(C)C (stereo not given) | -8.82% |
| C[C@@H](O)[C@H](N)C(=O)O | -1.79% |
| O=C1CCc2ccc(OCCCCN3CCN(c4cccc(Cl)c4Cl)CC3)cc2N1 | -4.05% |
| CCCCCCCCCCCCCC[N+](C)(C)C | -17% |
| CC(C)NC[C@@H](O)COc1ccc(CC(N)=O)cc1 | -0.64% |
| CC(C(=O)O)c1ccc2c(c1)[nH]c1ccc(Cl)cc12 (stereo not given) | -1.86% |
| Cc1nc(-c2ccc(Cl)cc2)oc1COC(C)(C)C(=O)O | -7.31% |
| CCCCCCCCCCCCCC[N+](C)(C)Cc1ccccc1 | -5.38% |

| Structure (SMILES) | max activation |
| --- | --- |
| Cc1cc(C)c(/C=C2\C(=O)Nc3ccccc32)[nH]1 | -0.232% |
| CCCCCCCC/C=C\CCCCCCCCN | -1.07% |
| CC(C)Cn1cnc2c(N)nc3ccccc3c21 | 2.02% |
| C#CC1(O)CC[C@H]2[C@@H]3CCC4=CCCC[C@@H]4[C@H]3CC[C@@]21C (stereo not given in full) | -0.183% |
| CN(C)C(=O)COC(=O)Cc1ccc(OC(=O)c2ccc(N=C(N)N)cc2)cc1 | -2.55% |
| NC[C@H]1O[C@H](O[C@H]2[C@H](O[C@@H]3O[C@H](CO)[C@@H](O)[C@H]3O)C(O)[C@H](N)C[C@@H]2N)[C@H](N)[C@@H](O)[C@@H]1O (stereo not given in full) | 3.62% |
| COc1ccc2cc1Oc1ccc(cc1)C[C@H]1c3c(cc4c(c3Oc3cc5c(cc3OC)CCN(C)[C@@H]5C2)OCO4)CCN1C | -17.4% |
| CCCCCCCCCCCCOCCOCCOCCOCCOCCOCCOCCOCCOCCO | -18.4% |
| CCOc1ccc2ccccc2c1C(=O)N[C@@H]1C(=O)N2[C@@H]1SC(C)(C)[C@@H]2C(=O)O | -0.231% |
| CC[N+](CC)(CC)CCOc1ccc(/C=C/c2ccccc2)cc1 | -2.42% |
| CCc1oc2ccccc2c1C(=O)c1cc(I)c(O)c(I)c1 | -8.05% |
| Cc1c(C)c2c(c(C)c1OC(=O)c1cccnc1)CC[C@@](C)(CCC[C@H](C)CCC[C@H](C)CCCC(C)C)O2 | 0.296% |
| CCCCC/C=C\C/C=C\CCCCCCCC(=O)O | -4.54% |
| O=C(O)CN(CCN(CC(=O)O)CC(=O)O)CC(=O)O | -0.541% |
| Cc1cc(-n2nc3ccc(Cl)cc3n2)c(O)c(C(C)(C)C)c1 | -2.8% |
| CC1(C)[C@@H](O)CC[C@]2(C)[C@H]3C(=O)C=C4[C@@H]5C[C@@](C)(C(=O)O)CC[C@]5(C)CC[C@@]4(C)[C@]3(C)CC[C@@H]12 | 1.62% |
| COC1=C(OC)C(=O)C(CCCCCCCCCCO)=C(C)C1=O | 4.16% |
| CCc1cccc(CC)c1NC(=O)CN(CC(=O)O)CC(=O)O | -4.1% |
| Cc1c(F)c(N2CCNC(C)C2)cc2c1c(=O)c(C(=O)O)cn2C1CC1 (stereo not given) | -0.343% |
| Cc1cccc(C(=O)O)c1O | -0.388% |
